Compound activity as filed in PubChem.
rCAG binder = binders of r(CAG) RNA repeats, primary screen, biochemical, fluorescence. r(CAG) RNA repeat, TO-PRO-1 dye displacement fluorescence. inhibition, % at 3 µM. actives 1.3% (n = 370,000);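 active = inhibition above the plate cutoff, the mean of all test compounds on that plate plus 3 SD, cut at about 35% in these data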;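 note: 0% = DMSO alone and 100% = 100 µM mitoxantrone as full dye displacement; higher means more dye released from RNA so lower well fluorescence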
GRIN3A LBD mod = binders of NR3A ligand-binding domain, primary screen, biophysical, differential scanning fluorimetry, uHTS; Glutamate receptor ionotropic, NMDA 3A (GRIN3A) ligand-binding domain; NR3A LBD differential scanning fluorimetry, Tm shift; 0% = protein alone, 100% = glycine-bound protein; Tm shift relative to glycine control, % at 25 µM; actives 2.5% (n = 340,000);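 active = melting temperature shift of at least 10% of the positive control shift, at one fixed dose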
FAS-TE inh = FAS thioesterase domain inhibitors, primary screen, biochemical, fluorescence intensity, uHTS; Fatty acid synthase (Homo sapiens), P49327; recombinant FAS-TE, OMFH fluorogenic substrate, fluorescence endpoint; inhibition, % at 15 µM; actives 0.67% (n = 360,000);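 active = compounds whose normalised, plate-corrected inhibition of enzyme fluorescence in the single-dose primary screen is 50% or more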;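 note: 0% = DMSO with enzyme and 100% = substrate without enzyme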
Target sequence (P49327 whole entry, looked up, the tested form may be a part): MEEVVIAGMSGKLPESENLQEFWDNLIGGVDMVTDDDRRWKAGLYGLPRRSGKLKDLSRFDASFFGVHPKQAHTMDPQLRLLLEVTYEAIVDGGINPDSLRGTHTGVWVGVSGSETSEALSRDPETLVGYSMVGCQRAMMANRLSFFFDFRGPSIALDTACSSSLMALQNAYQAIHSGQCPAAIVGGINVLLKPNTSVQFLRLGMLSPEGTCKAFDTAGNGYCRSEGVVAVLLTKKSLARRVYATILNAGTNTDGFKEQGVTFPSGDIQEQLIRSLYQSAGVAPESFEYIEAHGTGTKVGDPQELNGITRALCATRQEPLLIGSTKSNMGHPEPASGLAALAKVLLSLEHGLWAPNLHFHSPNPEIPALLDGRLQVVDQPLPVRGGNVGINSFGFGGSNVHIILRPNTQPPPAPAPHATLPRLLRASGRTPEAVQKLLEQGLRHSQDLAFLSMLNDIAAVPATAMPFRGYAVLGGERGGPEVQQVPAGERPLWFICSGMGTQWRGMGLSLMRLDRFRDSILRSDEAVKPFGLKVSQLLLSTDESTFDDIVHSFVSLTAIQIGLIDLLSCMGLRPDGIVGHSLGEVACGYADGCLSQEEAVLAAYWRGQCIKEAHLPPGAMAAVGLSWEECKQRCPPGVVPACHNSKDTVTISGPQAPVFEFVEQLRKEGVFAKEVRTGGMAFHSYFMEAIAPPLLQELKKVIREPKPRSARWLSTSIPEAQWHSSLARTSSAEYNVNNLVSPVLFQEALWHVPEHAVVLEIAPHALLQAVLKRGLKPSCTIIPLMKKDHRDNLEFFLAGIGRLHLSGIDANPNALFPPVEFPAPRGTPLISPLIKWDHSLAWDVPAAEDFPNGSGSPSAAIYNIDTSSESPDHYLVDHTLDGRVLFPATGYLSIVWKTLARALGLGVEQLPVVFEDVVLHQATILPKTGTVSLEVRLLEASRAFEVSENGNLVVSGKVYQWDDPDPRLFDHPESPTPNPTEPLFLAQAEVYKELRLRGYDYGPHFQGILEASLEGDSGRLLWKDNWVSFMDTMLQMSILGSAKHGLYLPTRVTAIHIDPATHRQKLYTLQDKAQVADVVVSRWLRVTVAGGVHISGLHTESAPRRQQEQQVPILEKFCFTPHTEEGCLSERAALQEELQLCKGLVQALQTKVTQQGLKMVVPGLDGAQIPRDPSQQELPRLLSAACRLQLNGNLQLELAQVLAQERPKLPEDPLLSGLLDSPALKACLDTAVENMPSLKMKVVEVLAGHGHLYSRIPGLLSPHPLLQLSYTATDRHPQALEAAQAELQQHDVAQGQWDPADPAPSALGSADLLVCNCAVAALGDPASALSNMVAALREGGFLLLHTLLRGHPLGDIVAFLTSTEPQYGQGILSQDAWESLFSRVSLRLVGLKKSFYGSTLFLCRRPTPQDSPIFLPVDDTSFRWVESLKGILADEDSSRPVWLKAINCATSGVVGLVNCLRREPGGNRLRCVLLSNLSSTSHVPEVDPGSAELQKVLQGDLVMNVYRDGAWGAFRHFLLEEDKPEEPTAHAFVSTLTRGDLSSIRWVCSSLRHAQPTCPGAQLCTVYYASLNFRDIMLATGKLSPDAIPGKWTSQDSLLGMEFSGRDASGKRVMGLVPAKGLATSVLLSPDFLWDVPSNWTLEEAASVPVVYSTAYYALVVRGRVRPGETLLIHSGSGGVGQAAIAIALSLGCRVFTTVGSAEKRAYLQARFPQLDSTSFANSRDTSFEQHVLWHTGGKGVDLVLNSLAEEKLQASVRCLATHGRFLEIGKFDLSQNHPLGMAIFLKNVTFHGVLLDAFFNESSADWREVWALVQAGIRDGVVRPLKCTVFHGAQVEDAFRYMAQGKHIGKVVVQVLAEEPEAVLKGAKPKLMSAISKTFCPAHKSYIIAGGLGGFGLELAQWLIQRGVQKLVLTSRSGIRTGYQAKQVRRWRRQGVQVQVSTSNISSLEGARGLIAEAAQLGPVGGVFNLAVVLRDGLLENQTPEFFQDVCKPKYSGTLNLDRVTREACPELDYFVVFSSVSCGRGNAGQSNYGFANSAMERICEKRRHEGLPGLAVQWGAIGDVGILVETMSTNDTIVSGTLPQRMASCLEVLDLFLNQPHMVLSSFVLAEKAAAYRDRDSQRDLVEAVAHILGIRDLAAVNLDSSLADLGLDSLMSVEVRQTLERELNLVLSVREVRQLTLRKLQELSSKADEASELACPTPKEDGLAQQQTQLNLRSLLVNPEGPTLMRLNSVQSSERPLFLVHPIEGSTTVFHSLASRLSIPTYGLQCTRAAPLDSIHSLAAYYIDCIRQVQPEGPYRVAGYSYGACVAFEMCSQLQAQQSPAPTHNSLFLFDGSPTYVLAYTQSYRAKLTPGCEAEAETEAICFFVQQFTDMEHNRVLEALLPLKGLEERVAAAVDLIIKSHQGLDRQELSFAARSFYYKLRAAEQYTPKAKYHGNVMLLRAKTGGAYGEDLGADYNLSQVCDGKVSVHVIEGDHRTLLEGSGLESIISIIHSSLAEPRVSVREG
Myeloid diff 2 = induction of myeloid progenitor differentiation, primary screen, cell-based, flow cytometry, MLPCN library. AID 624256, 2012. calls only at 10 µM. actives 1% (n = 360,000). ER-HoxA9 myeloid progenitors, lysozyme-GFP differentiation;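 active = normalized GFP-positive differentiation at or above the plate's own cutoff, the solvent-only control mean plus 3 SD; inconclusive = no clear call, values can overlap the other calls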;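 note: cells exposed to compound for four days before flow analysis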
MPTP inh = mitochondrial permeability transition pore inhibitors, primary screen, biochemical, isolated mouse mitochondria, absorbance; inhibition, % at 10 µM; actives 1.4% (n = 360,000); AID 602449, 2012; Ca2+ swelling absorbance, 30 min;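 active = inhibition of 50% or more, scaled per plate between neutral and stimulator controls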;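 note: 0% = DMSO wells given calcium and 100% = 1 mM EGTA wells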
rCAG binder conf = small molecules binding CAG repeat RNA – biochemical, fluorescence, confirmation; actives 70% (n = 4,300); AID 652065, 2013; inhibition, % at 3 µM; r(CAG) RNA repeat, TO-PRO-1 dye displacement fluorescence; shares compounds with rCAG binder;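 active = inhibition above a per-plate cutoff, the mean inhibition of sample wells plus 3 SD, cut at about 35% in these data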;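 note: loss of TO-PRO-1 fluorescence as compound displaces dye from 1x1 AA loop RNA; 0% = DMSO only wells and 100% = 100 µM mitoxantrone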
dCAG dye counter = displacement of TO-PRO-1 from CAG DNA duplex, counter-screen for rCAG RNA repeat binder project, biochemical, fluorescence, TO-PRO-1 dye, d(CAG) DNA oligo; inhibition, % at 3 µM; shares compounds with rCAG binder; actives 94% (n = 4,300); AID 652068, 2013; d(CAG) DNA oligo TO-PRO-1 dye displacement;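 active = inhibition above its plate's cutoff, the mean test-well inhibition plus 3 SD, cut at about 4.8% in these data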;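 note: 0% = DNA dye mix with DMSO and 100% = 100 µM mitoxantrone; hits displace the dye from DNA and so lower well fluorescence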
dCAG dye DR = inhibitors of DNA CAG/GTC TO-PRO-1 complex, dose response, counter-screen for rCAG RNA repeat binder project, biochemical, fluorescence, TO-PRO-1 dye; shares compounds with rCAG binder; DNA CAG/GTC duplex TO-PRO-1 dye displacement fluorescence; IC50, µM; actives 20% (n = 250); AID 686960, 2013; in the data active = IC50 below about 10 µM
* = called active by the depositor. A selection: hits, their analogues and other compounds. The true share with any hit is near 5.7%.

For CC(C)C(=O)Nc1nc(-c2ccccc2)ns1 the results were rCAG binder -3, GRIN3A LBD mod -38, FAS-TE inh -3, Myeloid diff 2 inactive and MPTP inh 9.
`O=C1C=C(c2ccc3ncccc3c2)C[C@@H](c2ccc(Cl)cc2)C1` gave rCAG binder 12, GRIN3A LBD mod -10, FAS-TE inh 23, Myeloid diff 2 inactive and MPTP inh 0.
`N#Cc1c(SCC(=O)O)nc(N2CCCCC2)c2c1CCCC2` gave rCAG binder 35*, GRIN3A LBD mod -3, FAS-TE inh -6, Myeloid diff 2 inactive, MPTP inh 1, rCAG binder conf 27 and dCAG dye counter 7.1*.
Screening CC(=O)N/C(=C\c1ccccc1)C(=O)OCC(=O)Nc1ccc(C)c(S(=O)(=O)N(C)C)c1 returned rCAG binder 8, GRIN3A LBD mod 1, FAS-TE inh 0, Myeloid diff 2 inactive and MPTP inh 1.
For O=C(/C=C/c1ccc([N+](=O)[O-])cc1)Nc1cccc(C(=O)Nc2ccccc2C(=O)O)c1 the results were rCAG binder 44*, GRIN3A LBD mod 17*, FAS-TE inh 19, Myeloid diff 2 active, MPTP inh 1, rCAG binder conf 83* and dCAG dye counter 50*.
Screening COC(=O)c1ccc(N2NC(=O)/C(=C/c3ccc(OC)c(OC)c3)C2=O)cc1 returned rCAG binder 26, GRIN3A LBD mod 4, FAS-TE inh -6, Myeloid diff 2 inactive and MPTP inh 0.
Screening CCCCOc1ccc(C(=O)NC2CCCCN(C)C2=O)cc1 (configuration not stated) returned rCAG binder 2.
Screening COc1cc(/C=C(\C#N)C(=O)NCc2ccccc2)ccc1OCc1ccc(C(=O)O)cc1 returned rCAG binder 43*, GRIN3A LBD mod 0, FAS-TE inh -3, Myeloid diff 2 inactive, MPTP inh 0, rCAG binder conf 30 and dCAG dye counter 5.9*.
`O=C(N/N=C/C(Cl)=C/c1ccc([N+](=O)[O-])cc1)C(=O)Nc1ccccc1C(=O)O` gave rCAG binder 52*, GRIN3A LBD mod -1, FAS-TE inh 8, Myeloid diff 2 inactive, MPTP inh 11, rCAG binder conf 46* and dCAG dye counter 19*.
`FC(F)(F)c1ccccc1Cc1c(-c2ccco2)nc2ccc(Br)cn12` gave rCAG binder 39*, FAS-TE inh 12, Myeloid diff 2 inactive, MPTP inh -2, rCAG binder conf 5 and dCAG dye counter 2.
For CCOc1cc(/C=C/c2ccc3cccc([N+](=O)[O-])c3n2)cc(Cl)c1O the results were rCAG binder 41*, GRIN3A LBD mod 6, FAS-TE inh 8, Myeloid diff 2 inactive, MPTP inh 1, rCAG binder conf 33 and dCAG dye counter 13*.
For Cc1nc2ccc(S(=O)(=O)Nc3ccc(-c4nc5cccnc5s4)cc3)cc2s1 the results were rCAG binder 53*, GRIN3A LBD mod 0, FAS-TE inh 14, Myeloid diff 2 inactive, MPTP inh 1, rCAG binder conf 42* and dCAG dye counter 12*.
`Cc1ccc([C@@H]2CC=C(C(=O)O)CN2S(=O)(=O)c2ccccc2C)cc1` gave rCAG binder 22, GRIN3A LBD mod 1, FAS-TE inh -13, Myeloid diff 2 inactive and MPTP inh -3.
O=C(O)C(Cc1c[nH]c2ccccc12)N1C(=O)C2C3c4ccccc4C(c4ccccc43)[C@@H]2C1=O (some centres not stated) was read as rCAG binder 50*, GRIN3A LBD mod 5, FAS-TE inh -1, Myeloid diff 2 inactive, MPTP inh 1, rCAG binder conf 45* and dCAG dye counter 12*.
O=C(NCc1ccccc1)c1cc(C2COCCN2C(=O)C2CC2)on1 (configuration not stated) was read as rCAG binder 0, FAS-TE inh -11, Myeloid diff 2 inactive and MPTP inh 0.
For CCOc1ccc(C2C(C(=O)Nc3ccccc3)=C(C)N=c3s/c(=C/c4cccc(OCC(=O)O)c4)c(=O)n32)cc1 (configuration not stated) the results were rCAG binder 67*, GRIN3A LBD mod -8, FAS-TE inh 4, Myeloid diff 2 inactive, MPTP inh 0, rCAG binder conf 83* and dCAG dye counter 54*.
`COC(=O)c1ccc(NC(=O)CSc2nncn2C)cc1` gave rCAG binder 1, GRIN3A LBD mod 8, FAS-TE inh -8, Myeloid diff 2 inactive and MPTP inh -2.
Screening CCCSc1nnc(NC(=O)CSc2nc3[nH]c(=O)cc(O)c3s2)s1 returned rCAG binder 37*, GRIN3A LBD mod 0, FAS-TE inh -3, Myeloid diff 2 inactive, MPTP inh -1, rCAG binder conf 27 and dCAG dye counter 7.8*.
For CC(C)Cc1cc(C(=O)N2N=C(C(F)F)CC2(O)C(F)F)c2ccccc2n1 (configuration not stated) the results were rCAG binder 2, GRIN3A LBD mod -4, FAS-TE inh 5, Myeloid diff 2 inactive and MPTP inh 35.
`CC(=O)c1sc(NS(=O)(=O)c2ccc(C)cc2)nc1C` gave rCAG binder 9, GRIN3A LBD mod -1, FAS-TE inh -2, Myeloid diff 2 inactive and MPTP inh -2.
Screening COC(=O)C1CN(Cc2ccccc2)CCS(=O)(=O)N1Cc1cn(Cc2ccccc2Br)nn1 (configuration not stated) returned rCAG binder 0.
CCN(CC)S(=O)(=O)c1cc(NS(=O)(=O)c2c(Cl)cccc2Cl)ccc1C was read as rCAG binder 34, GRIN3A LBD mod -27, FAS-TE inh -2, Myeloid diff 2 inactive and MPTP inh 2.
